Source: PubChem BioAssay (Tox21)
Inconclusive results are not listed. Active and inactive are the calls of the source. The call rests on the fitted dose curve.

assay: qHTS assay to identify small molecule agonists of the endoplasmic reticulum stress response signaling pathway - cell viability counter screen (AID 1159517); settings: ESRE-bla HeLa viability, CellTiter-Glo luminescence, 5 h; series mostly up to 61 µM; further: nearly all actives have a fitted effect of over 50% in size
Excerpt: U.S. Tox21 Program National Center for Advancing Translational Sciences [NCATS] NIH Chemical Genomics Center [NCGC] U.S. Environmental Protection Agency [EPA] National Institutes of Environmental Health Sciences [NIEHS] National Toxicology Program [NTP] U.S. Food and Drug Administration [FDA] Tox21 Assay Overview: Endoplasmic Reticulum (ER) plays an important role in cellular signaling, protein folding/maturation, stress response, lipid biosynthesis, calcium storage and release etc. Under stress conditions, proteins in ER misfold or unfold, and leading to the expression of ER stress responsive genes. ER stress has been associated with a variety of pathophysiological conditions such as cancer, inflammation, neurodegenerative diseases, diabetes, ischemic heart disease etc. To identify the compounds that induce ER stress response, an ER stress reporter cell line, CellSensor ESRE-bla HeLa (Life Technologies, Carlsbad, CA) containing a beta-lactamase reporter gene under control of the Endoplasmic reticulum Stress Response Element (ESRE) was used to screen Tox21 10K compound library. The cytotoxicity of the Tox21 compound library against the ESRE-bla HeLa cell line was tested in parallel by measuring cell viability using the CellTiter-Glo assay in the same wells.
Tox21 Assay Protocol Summary: ESRE-bla HeLa cells were dispensed at 1,500 cells/6 uL of assay medium per well into black wall/clear-bottom 1536-well plates using a Multidrop Combi (ThermoFisher Scientific, Waltham, MA) dispenser. After the assay plates were incubated at 37 C and 5% CO2 for an overnight, 23 nL of compounds dissolved in DMSO, positive controls or DMSO only was transferred to the assay plate by a Pintool station (Kalypsys, San Diego, CA). The assay plates were incubated at 37 C and 5% CO2 for 5 hr. One uL of LiveBLAzer B/G FRET substrate (Life Technologies) was added using a FRD (Flying Reagent Dispenser, Aurora Discovery, San Diego, CA) and the plates were incubated at room temperature for 2 hr. Fluorescence intensity (405 nm excitation, 460 nm and 530 nm emissions) was measured using an Envision plate reader (PerkinElmer, Shelton, CT). For cytotoxicity, 4 ul/well of CellTiter-Glo reagent was added into the assay plates using an FRD. After 30 min incubation at room temperature, the luminescence intensity was measured using a ViewLux plate reader (PerkinElmer).

| SMILES | outcome |
| --- | --- |
| O=c1[nH]c(=O)n([C@H]2C[C@H](O)[C@@H](CO)O2)cc1Br | inactive |
| O=C1CCC(N2C(=O)c3ccccc3C2=O)C(=O)N1 (stereo not given) | inactive |
| CCCCCCOCCO | inactive |
| CC(C)c1ccc(S(=O)(=O)O)cc1 | inactive |
| C[Si](O[Si](C)(C)C)O[Si](C)(C)C | inactive |
| OCc1cccnc1 | inactive |
| O=P(OC(CCl)CCl)(OC(CCl)CCl)OC(CCl)CCl | inactive |
| O=C(O)c1ccc2c(c1)C(=O)OC2=O | inactive |
| CC(O)COCC(C)O (stereo not given) | inactive |
| Cc1cccnc1 | inactive |
| CN(C)CCOCCN(C)C | inactive |
| C#CCN(C)Cc1ccccc1 | inactive |
| O=C(O)c1ccc(C(=O)O)cc1 | inactive |
| CCCCN(CCCC)CCCC | inactive |
| Oc1cccc2ccccc12 | inactive |
| C/C=C1/CC2C=CC1C2 (stereo not given) | inactive |
| CC(=O)CC(=O)Nc1ccccc1 | inactive |
| CCCSc1ccc2nc(NC(=O)OC)[nH]c2c1 | inactive |
| O=c1[nH]nnc2ccccc12 | inactive |
| OC[C@H]1O[C@@](CO)(O[C@H]2O[C@H](CO)[C@@H](O)[C@H](O)[C@H]2O)[C@@H](O)[C@@H]1O | inactive |

| SMILES | outcome |
| --- | --- |
| O=C(O)c1cc(O)c(O)c(O)c1 | inactive |
| O=S(=O)(O)c1ccc2ccccc2c1 | inactive |
| Fc1ccc(Br)cc1 | inactive |
| O=S1(=O)CC=CC1 | inactive |
| Cc1ccc(S(N)(=O)=O)cc1 | inactive |
| O=C=NCCCCCCN=C=O | inactive |
| O=C(Oc1ccccc1)c1ccccc1 | inactive |
| C=CCNC(N)=S | inactive |
| CC(C)(C)[C@@H](O)[C@@H](Cc1ccc(Cl)cc1)n1cncn1 | inactive |
| CC1=C(C)S(=O)(=O)CCS1(=O)=O | inactive |
| Cc1ccc(N(C)C)cc1 | inactive |
| COc1ccc(NC(C)=O)cc1N | inactive |
| CCCCCCCCCC | inactive |
| CCCCOC(=O)COc1ccc(Cl)cc1Cl | inactive |
| c1ccc(OCCOc2ccccc2)cc1 | inactive |
| CCCCC(CC)COC(=O)CS (stereo not given) | inactive |
| CC(=O)CC(=O)Nc1ccccc1C | inactive |
| CCN(CC)CCCC(C)Nc1ccnc2cc(Cl)ccc12 (stereo not given) | inactive |
| CC1CCC(C(C)C)C(O)C1 (stereo not given) | inactive |
| Cc1occc(=O)c1O | inactive |
